Screens (PubChem BioAssay)
MCF10A rereplic: A quantitative high throughput screen for small molecules that induce DNA re-replication in MCF 10a normal breast cells; MCF 10A DNA re-replication, Hoechst nuclear intensity, 48 h; 350,000 compounds, 2.9% hits; AID 624296, 2012; Potency, µM (series often up to 46.1 µM), actives largely listed as activators; also: nearly all actives have a fitted effect of over 50% in size
HT1080-NT tox: qHTS for induction of synthetic lethality in tumor cells producing 2HG: qHTS for the HT-1080-NT fibrosarcoma cell line; Potency, µM (top dose mostly 46.1 µM), actives largely listed as cytotoxic; 360,000 compounds, 1.6% hits; AID 686970, 2013; HT-1080-NT fibrosarcoma viability, CellTiter-Glo ATP luminescence, 48 h;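 also: NT is the 2HG producing partner of a matched IDH1 knockdown line; nearly all actives have a fitted effect of over 55% in size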
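Viability of the 2HG-overproducing fibrosarcoma line after 48 hours of compound exposure at 37 degrees C was determined by luminescence with CellTiter-Glo, and concentration-effect curves were then fitted and categorized.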
HT1080 IDH1KD tx: qHTS for induction of synthetic lethality in tumor cells producing 2HG: qHTS for the HT-1080-IDH1KD cell line. Potency, µM (highest dose often 46.1 µM), most hits filed as cytotoxic. AID 686971, 2013. HT-1080 IDH1 knockdown viability, ATP luminescence, 48 h. 360,000 compounds, 2% hits
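Viability of IDH1-knockdown HT-1080 fibrosarcoma cells was assessed by CellTiter-Glo after 48 h at 37 °C with titrated compound; concentration-effect curves were classified by fit quality and response size.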
KB-3-1 cytotox: qHTS assay for MDR1-selective chemotherapeutics: Primary screen using the parental adenocarcinoma cell KB-3-1; KB-3-1 viability, CellTiter-Glo ATP luminescence, 72 h; Potency, µM (series often up to 46.1 µM), hits mostly cytotoxic; 400,000 compounds, 1.4% hits; AID 1347075, 2019; also: nearly all actives have a fitted effect of over 60% in size
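KB-3-1 parental drug-naive adenocarcinoma cells in DMEM/10% FBS, incubated 72 h at 37 C with pin-transferred compounds across a concentration series. Viability by CellTiter-Glo luminescence; concentration-response curves fitted after normalization.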
KB-V1 MDR tox: qHTS assay for MDR1-selective chemotherapeutics: Primary screen using the drug-selected MDR subline cells KB-V1; AID 1347076, 2019; KB-V1 MDR cells viability, CellTiter-Glo, 72 h; 400,000 compounds, 3.4% hits; Potency, µM (series often up to 46.1 µM), most hits filed as cytotoxic; also: nearly all actives have a fitted effect of over 60% in size
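Cells of the MDR subline KB-V1 are plated, dosed with compound at multiple concentrations, and incubated 72 h at 37 degrees C; CellTiter-Glo is then added and luminescence read after 10 min.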
SW480 rerep: A quantitative high throughput screen for small molecules that induce DNA re-replication in SW480 colon adenocarcinoma cells; SW480 DNA re-replication, Hoechst DNA content imaging, 48 h; Potency, µM (top dose mostly 46.1 µM), hits mostly activators; 340,000 compounds, 1.8% hits; AID 624297, 2012; also: nearly all actives have a fitted effect of over 55% in size
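Readout is total intensity of Hoechst-stained nuclei, excited at 405 nm and collected at 500-530 nm. Compound treatment lasted 48 hr at 37 C in 5% CO2 before staining.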
Of the large screens only hits and unclear results are named; the others gave an inactive call. The list is not random: actives were taken first. Their share in the collection is about 7.9%. Calls follow the shape of the dose curve; as a rule, active = well fitted curve in the direction sought with a large enough effect; inconclusive = small, poorly fitted or top-dose-only effect, or another doubt; inactive = no such curve, though single readings can be large; an effect the other way counts as inactive or inconclusive.

O=C(Nc1cc(-c2ccc(Cl)cc2)no1)c1ccc(F)cc1	KB-V1 MDR tox inconclusive (no result: MCF10A rereplic, HT1080-NT tox, HT1080 IDH1KD tx, SW480 rerep)
CCOc1ccc(N2C(=O)C3=C(C(c4ccc(Cl)cc4)=NCCN3)C2c2cccnc2)cc1 (centres undefined)	MCF10A rereplic inconclusive, HT1080-NT tox inconclusive, HT1080 IDH1KD tx 15µM, KB-3-1 cytotox inconclusive, SW480 rerep inconclusive
CC1C(=O)C(C)(C)C(=O)OC1c1ccc([N+](=O)[O-])cc1 (centres undefined)	none
Cc1ccc(CCNC(=O)Cn2ncc3c([nH]c4ccc(C)cc43)c2=O)cc1	none (no result: MCF10A rereplic, HT1080-NT tox, HT1080 IDH1KD tx, SW480 rerep)
O=[N+]([O-])c1ccc(N/N=C/c2cccnc2)cc1	HT1080 IDH1KD tx 7.31µM, SW480 rerep inconclusive
COC(=O)C1(C)COP(=O)(NC23CC4CC(CC(C4)C2)C3)OC1 (centres undefined)	KB-V1 MDR tox 18µM
Cc1cc(N2CCOCC2)ccc1/C=C1\NC(=O)N(Cc2ccccc2F)C1=O	MCF10A rereplic 5.17µM, KB-V1 MDR tox inconclusive
O=C(COC(=O)Cc1ccc(F)cc1)NCc1ccco1	SW480 rerep 12µM
CCCc1ccc(C(O)c2ncc(-c3ccccc3)[nH]2)cc1 (centres undefined)	none (no result: MCF10A rereplic, SW480 rerep)
c1ccc(-n2nnnc2Oc2cccc3cccnc23)cc1	HT1080-NT tox 7.9µM, HT1080 IDH1KD tx inconclusive, KB-V1 MDR tox inconclusive
Nc1ccc(CSc2ccc(Cl)cc2)c(Cl)c1	MCF10A rereplic 21µM, SW480 rerep inconclusive
Cc1cccc(OCCNc2cc(N3CCOCC3)ccc2[N+](=O)[O-])c1	HT1080-NT tox inconclusive, HT1080 IDH1KD tx inconclusive
O=C(Nc1ccccc1Cl)C1CCN(Cc2cnn(-c3ccccc3)c2-n2cccc2)CC1	MCF10A rereplic inconclusive, HT1080 IDH1KD tx inconclusive, KB-3-1 cytotox 18.4µM, KB-V1 MDR tox 23.1µM
Cc1ccc(-c2csc3ncnc(-n4cnc5ccccc54)c23)cc1	MCF10A rereplic 9.2µM, HT1080-NT tox 16.4µM, HT1080 IDH1KD tx 20.6µM, KB-3-1 cytotox inconclusive, KB-V1 MDR tox inconclusive, SW480 rerep inconclusive
CCc1ccccc1NC(=O)N1CCN(c2nnc(C)c3c(C)n(-c4ccccc4)nc23)CC1	none (no result: MCF10A rereplic, HT1080-NT tox, HT1080 IDH1KD tx, SW480 rerep)
Cc1ccc(CN2CC(C(=O)N3CCN(S(=O)(=O)c4cc(C)ccc4C)CC3)CC2=O)cc1 (centres undefined)	none
CC(=O)N1CCN(c2ccc(NC(=O)c3ccc([N+](=O)[O-])cc3Cl)cc2)CC1	none
COCCn1c(COc2ccc(C)cc2)nc2ccccc21	KB-V1 MDR tox inconclusive, SW480 rerep inconclusive
COc1cc2c(cc1OC)C(C)N(C(=O)c1cccs1)CC2 (centres undefined)	KB-V1 MDR tox inconclusive
O=C1CCCC2=C1C(c1ccsc1)CC(=O)N2c1nnc(SCc2ccccc2)s1 (centres undefined)	none
CSc1cc(-c2ccc(Cl)cc2)c(C(=O)NN)s1	MCF10A rereplic inconclusive, HT1080-NT tox inconclusive, HT1080 IDH1KD tx inconclusive, KB-3-1 cytotox inconclusive, KB-V1 MDR tox 8.2µM, SW480 rerep inconclusive
C#Cc1ccc([C@H]2C=C(C(=O)Nc3ccccc3)O[C@@H](OCc3ccc(CO)cc3)C2)cc1	MCF10A rereplic inconclusive, HT1080-NT tox inconclusive
COc1ccccc1C1=NC(c2ccccc2)CN1c1ccccc1 (centres undefined)	MCF10A rereplic 5.2µM, SW480 rerep 6.5µM
CCCCOc1ccc(-c2cc(C(=O)NNC(=S)NCC)c3ccccc3n2)cc1	HT1080-NT tox 18µM, HT1080 IDH1KD tx inconclusive, KB-3-1 cytotox 7.3µM, KB-V1 MDR tox 6.5µM
COc1ccc(-c2csc(NC(=O)c3ccccc3NS(=O)(=O)c3ccc(F)c(F)c3)n2)cc1	MCF10A rereplic 13µM, HT1080-NT tox inconclusive, HT1080 IDH1KD tx 1.64µM, KB-3-1 cytotox 5.17µM, KB-V1 MDR tox 4.11µM, SW480 rerep inconclusive
O=S(=O)(Nn1cnnc1)c1ccc(F)cc1	MCF10A rereplic 2.31µM
O=C(CSc1nc(-c2ccccc2)cs1)N1CCN(C(=O)c2ccco2)CC1	KB-V1 MDR tox 18µM
COc1ccc(CNC(=O)C2CCC(=O)N(C3CCCCCC3)C2)c(OC)c1 (centres undefined)	KB-V1 MDR tox inconclusive (no result: MCF10A rereplic, SW480 rerep)
O=C(NNC(=O)c1ccncc1)Nc1ccc(Cl)cc1	none
CC(=O)N1CCc2c(sc(NC(=O)Cc3ccc(F)cc3)c2C#N)C1	none
COc1cc(/C=N/Nc2ccccc2C(F)(F)F)ccc1O	none
CCC(C)NC(=O)CSc1nc2c(sc3ccccc32)c(=O)n1CCc1ccccc1 (centres undefined)	none (no result: MCF10A rereplic, HT1080-NT tox, HT1080 IDH1KD tx, SW480 rerep)
CCNC(=O)c1cnc2sc(N3CCC(C)CC3)nn2c1=O	none (no result: MCF10A rereplic, HT1080-NT tox, HT1080 IDH1KD tx, SW480 rerep)
CCNC(=S)N1CCN(S(=O)(=O)c2cccc(C(F)(F)F)c2)CC1	KB-V1 MDR tox 23.1µM
O=[N+]([O-])c1ccc(NC(=S)NCCc2ccc(F)cc2)cc1	MCF10A rereplic 10µM, HT1080-NT tox inconclusive, HT1080 IDH1KD tx 23µM, KB-3-1 cytotox inconclusive, SW480 rerep inconclusive
NS(=O)(=O)c1ccc(NC(=O)c2cccc3cc4ccccc4nc23)cc1	MCF10A rereplic inconclusive, HT1080 IDH1KD tx inconclusive, KB-3-1 cytotox inconclusive, SW480 rerep inconclusive
COc1ccc(-c2onc(C)c2-c2ccc(C(=O)OC(C)C)o2)c(O)c1	MCF10A rereplic inconclusive, KB-3-1 cytotox inconclusive, KB-V1 MDR tox 21µM
COc1cc(NC(=O)c2ccc([N+](=O)[O-])o2)ccc1NC(=O)c1cccs1	MCF10A rereplic inconclusive, KB-3-1 cytotox inconclusive, SW480 rerep 6.5µM
OC(c1ccccc1)(c1nc(-c2cccc(C(F)(F)F)c2)cs1)C(F)(F)F (centres undefined)	HT1080-NT tox 23µM, HT1080 IDH1KD tx 16µM, KB-V1 MDR tox inconclusive (no result: MCF10A rereplic, SW480 rerep)
COc1ccc(-c2cnn3c(N)c(S(=O)(=O)C(C)(C)C)cnc23)cc1	HT1080 IDH1KD tx inconclusive, KB-V1 MDR tox 14.6µM, SW480 rerep inconclusive
CCOc1cccc(CN2CCC(n3nccc3NC(=O)C3CCCC3)CC2)c1	KB-V1 MDR tox 16.4µM
